# Laboratory results published in PubChem BioAssay.
# Where “and” joins values, the source holds several entries; their conditions need not be identical. Identical values can stand only once. Calls of active or inactive are those of the source.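 The calls were made as follows, unless noted: active = compounds whose cell count with miR-34 switched on is under 0.7 times the count with it off; inactive = the rest.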
# What was measured:
# [1] = tested on: Aerobactin synthetase IucA (Klebsiella pneumoniae); experiment: IucA aerobactin synthetase inhibitors, biochemical, Tocris library, absorbance (AID 1345561; call rule not given here;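 also: 100% = enzyme without compound and 0% = no enzyme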); details: purified IucA enzyme assay, absorbance (OD) read-out; stronger effect = lower value;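 tested at 8 µM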
# [2] = sensitizers of A549 cells to miR-34 induction, primary screen, imaging, A549 dox-inducible miR-34, nuclei and caspase counts (AID 1347080); details: A549 miR-34 inducible, Hoechst nuclei count, 48 h
# [3] = viability rescue of complex I mutant cybrids, primary screen, cell-based, galactose medium, ATP luminescence (AID 1645843;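 active = z-score of at least 1.8 in each of two replicates, scored against plate mean and spread of sample wells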;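 also: positive z means more ATP and so rescue of galactose-driven cybrid death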); details: complex I mutant cybrid cells, 72 h, stronger effect = higher value
# [4] = stronger effect = lower value, cell number ratio, induced over uninduced
# [5] = measured here: relative caspase fold change +Dox/-Dox
# [6] = measured here: total cells with miR-34 induction, stronger effect = lower value
# [7] = measured here: total cells without miR-34 induction
SMILES,remaining activity [1],"fold change [2, 4]","fold change [2, 5]","cell count [2, 6]","cell count [2, 7]",z-score [3]
OC(CCCN1CCN(c2ncc(F)cn2)CC1)c1ccc(F)cc1 (configuration not stated),116% (inactive),0.931 (inactive),0.869,7880,8470,-0.495 (inactive)
O=C(c1c(O)c2ccc(Cl)cc2[nH]c1=O)C1CC1,118% (inactive),0.973 (inactive),1.04,8250,8480,-0.025 (inactive)
O[C@H](CNC[C@@H](O)[C@H]1CCc2cc(F)ccc2O1)[C@@H]1CCc2cc(F)ccc2O1,101% (inactive),1.03 (inactive),0.967,3230,3140,-0.5 (inactive)
C[C@]12CC[C@@H]3c4ccc(O)cc4C[C@@H](CCCCCCCCCS(=O)CCCC(F)(F)C(F)(F)F)C3[C@@H]1CC[C@@H]2O (some centres not stated),117% (inactive),0.929 (inactive),0.852,6320,6800,0.9 (inactive)
COc1ccc(CN2C(=O)C(=O)c3cc(OC(F)(F)F)ccc32)cc1,114% (inactive),0.793 (inactive),1.39,1960,2480,-1.04 (inactive)
COc1ccc(-c2nc(C(=O)N3CCN(C)CC3)sc2-c2ccc(OC)cc2)cc1,116% (inactive),0.946 (inactive) and 0.989 (inactive),2.48 and 0.892,5370 and 9040,5680 and 9140,-0.66 (inactive)
C[C@H](NC[C@H](O)CP(=O)(O)Cc1ccccc1)c1ccc(Cl)c(Cl)c1,111% (inactive),0.949 (inactive),1.04,8740,9210,0.06 (inactive)
CCOC(=O)C1CSC(Cc2ccc(OCc3ccc([N+](=O)[O-])cc3)cc2)N1 (configuration not stated),95.4% (inactive),0.923 (inactive),1.54,8250,8940,-0.58 (inactive)
O=C1c2ccccc2CCC1CNCCc1ccc(O)cc1 (configuration not stated),104% (inactive),0.994 (inactive),0.835,8920,8970,-1.23 (inactive)
CN1CCN(C2=Cc3ccccc3Oc3ccc(Cl)cc32)CC1,104% (inactive),0.963 (inactive),0.764,6800,7060,-0.9 (inactive)
COc1ccc(Nc2ncnc3ccc(OC)cc23)cc1,108% (inactive),0.902 (inactive),1.09,6910,7660,-0.345 (inactive)
CCCCOC(=O)c1cc2c(cn1)[nH]c1ccccc12,96.6% (inactive),0.861 (inactive),0.7,7200,8360,1.05 (inactive)
N[C@@H]1CCN(O)C1=O,121% (inactive),0.981 (inactive),0.836,9080,9260,0.66 (inactive)
O=C(O)CC/C=C\C[C@@H]1CO[C@H](c2ccccc2Cl)O[C@@H]1c1ccccc1O,75.4% (inactive),0.977 (inactive),0.805,8270,8470,6.17 (active)
O=[N+]([O-])c1cc(Cl)ccc1S(=O)(=O)N1CCN(Cc2ccccc2)CC1,110% (inactive),0.93 (inactive),1.18,8490,9130,-0.68 (inactive)
CC(=O)N(O)[C@@H]1c2cc(C#N)ccc2OC(C)(C)[C@H]1O,89.1% (inactive),0.882 (inactive),2.17,8800,9980,0.655 (inactive)
C[N+](C)(C)CCCCCNCC12CC3CC(CC(C3)C1)C2,117% (inactive),0.943 (inactive),0.772,8560,9080,-0.15 (inactive)
CCN(CC)CC1CCN(c2ncc3ncnc(Nc4ccc(F)c(Cl)c4)c3n2)CC1,124% (inactive),0.891 (inactive),1.55,1440,1620,-0.675 (inactive)
CC1c2ccccc2CN1CC1=NCCN1 (configuration not stated),111% (inactive),0.985 (inactive),0.732,8400,8530,-0.515 (inactive)
NCCCCCCCCCCNS(=O)(=O)c1cccc2c(Cl)cccc12,98.7% (inactive),0.827 (inactive),0.835,5900,7130,-1.11 (inactive)
OC[C@H]1O[C@@H](n2cnc3c(NC4CCCC4)nc(Cl)nc32)[C@H](O)[C@@H]1O,122% (inactive),0.891 (inactive),0.662,8890,9980,0.55 (inactive)
CCCOc1ccc(Br)cc1-c1cc(-c2ccc(Cl)cc2)[nH]c1-c1ccncc1,102% (inactive),0.969 (inactive),1.19,8200,8460,0.1 (inactive)
CCCCN1CCC(CCC(=O)c2cc(Cl)c(N)cc2OC)CC1,95.7% (inactive),0.973 (inactive),1.12,8560,8800,-0.48 (inactive)
N#Cc1ccc(NCCNCC(=O)N2CCC[C@H]2C#N)nc1,110% (inactive),0.825 (inactive),2.19,8330,10100,0.41 (inactive)

SMILES,remaining activity [1],"fold change [2, 4]","fold change [2, 5]","cell count [2, 6]","cell count [2, 7]",z-score [3]
CN1C[C@H]2c3ccccc3Oc3ccc(Cl)cc3[C@@H]2C1 (racemic),109% (inactive),0.868 (inactive),2.03,5560,6410,-0.745 (inactive)
NC(C(=O)O)c1nn[nH]n1 (configuration not stated),102% (inactive),1.01 (inactive),0.805,9500,9360,-0.46 (inactive)
N[C@@H](C(=O)O)c1ccc(C(=O)O)c(C(=O)O)c1,95.5% (inactive),0.914 (inactive),0.832,8600,9410,0.05 (inactive)
CCCCNC(=O)[C@@H]1Cc2ccccc2N1C(=O)[C@@H](N)CC,110% (inactive),0.978 (inactive),1.76,9030,9230,0.245 (inactive)
CC(=O)c1ccc2c(c1)[C@@H]1C=CC[C@@H]1[C@H](c1cc3c(cc1Br)OCO3)N2,128% (inactive),1.21 (inactive) and 1.03 (inactive),0.332 and 1.3,2540 and 1820,2100 and 1760,-0.965 (inactive)
O=C(Nc1ccccc1)N[C@H]1C[C@H](C(=O)O)Nc2cc(Cl)cc(Cl)c21,104% (inactive),0.916 (inactive),0.915,8670,9460,0.995 (inactive)
CCOC(=O)c1c(C)[nH]c2ccc3c(c12)CN1CCc2cc(OC)ccc2C1O3 (configuration not stated),112% (inactive),0.942 (inactive),0.667,3940,4180,-0.785 (inactive)
O=C(N/N=C/c1ccccc1O)c1ccccc1O,106% (inactive),0.984 (inactive),1.5,4010,4070,-0.59 (inactive)
O=[N+]([O-])c1cc2nc(O)c(O)nc2cc1[N+](=O)[O-],103% (inactive),0.896 (inactive),1.68,8310,9280,-0.355 (inactive)
COC(=O)[C@@H]1C2C[C@H]3c4[nH]c5ccccc5c4CCN3C[C@@H]2CC[C@@H]1O (some centres not stated),95.9% (inactive),0.91 (inactive),2.92,8430,9270,0.315 (inactive)
COc1ccc(NS(=O)(=O)c2ccc(I)cc2)cc1N1CCN(C)CC1,112% (inactive),0.956 (inactive),0.589,6570,6870,-0.545 (inactive)
CC(C)Oc1cccc(-n2c(CCc3c[nH]c4ccc(Br)cc34)nc3ccccc3c2=O)c1,110% (inactive),1.07 (inactive),0.884,6620,6200,-1.18 (inactive)
CCOc1ccccc1O[C@H](c1ccccc1)[C@H]1CNCCO1 (racemic),119% (inactive),0.937 (inactive),0.923,7740,8260,-0.36 (inactive)
Nc1nnc(Sc2ncc([N+](=O)[O-])s2)s1,119% (inactive),0.911 (inactive),4.18,3000,3290,-1.04 (inactive)
O=C(Nc1ccccc1)C12CC1/C(=N\O)c1ccccc1O2 (configuration not stated),107% (inactive),0.911 (inactive),0.471,7010,7700,0.135 (inactive)
CC(=O)NC1=NN(C(C)=O)C(C)(c2ccccc2)S1 (configuration not stated),109% (inactive),1.17 (inactive),2.25,1640,1400,-0.275 (inactive)
Cn1cc(/C=C2/C(=O)Nc3cccnc32)c2ccccc21,89.8% (inactive),0.833 (inactive),1.45,2650,3180,-0.435 (inactive)
CC(C)[C@H]1c2ccc(F)cc2CC[C@@]1(CCN(C)CCCc1nc2ccccc2[nH]1)OC(=O)C1CC1,104% (inactive),0.792 (inactive),1.77,263,332,-0.705 (inactive)
CCCCC#Cc1nc(NC)c2ncn([C@@H]3O[C@H](CO)[C@@H](O)[C@H]3O)c2n1,96.8% (inactive),0.906 (inactive),0.777,8810,9730,-0.21 (inactive)
N#C/C(=C\c1ccc(O)c(O)c1)C(=O)NCCCCc1ccccc1,95.7% (inactive),0.982 (inactive),1.09,7480,7610,-0.725 (inactive)
OC1CCC(Nc2nc(-c3ccccc3)nc3[nH]ccc23)CC1 (configuration not stated),112% (inactive),0.975 (inactive),1.31,8990,9220,1.67 (inactive)
CNC(=O)[C@H]1O[C@@H](n2cnc3c(NCc4cccc(I)c4)ncnc32)[C@H](O)[C@@H]1O,116% (inactive),0.865 (inactive),0.723,8280,9570,2.99 (active)
CCc1cc(C2NNC(C)C2c2ccc3c(c2)OCCO3)c(O)cc1O (configuration not stated),92.2% (inactive),1.01 (inactive),1.27,4520,4490,0.625 (inactive)
